Laboratory results: PubChem BioAssay (NCATS)
Values joined by “and” are separate entries in the source; they are usually repeats but may differ in a detail not shown here. Equal entries are not always repeated. Results filed as inconclusive are left out. Where a call stands in place of a potency, no number is given. Unmarked numbers belong to inactive results. Active and inactive are the calls of the source. The call rests on the fitted dose curve; in most records, active means well fitted cell-killing curve with a large enough effect; inconclusive means small, poorly fitted or top-dose-only effect, or effect the other way; inactive means no such curve, though single readings can be large or run the other way.

Columns and labels:
[1] = Viability qHTS for spleen associated tyrosine kinase inhibitor (SYKi) naive MV4-11 cells (AID 1963823); further: nearly all actives have a fitted effect of over 40% in size
Outline: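 Read-out: CellTiter-Glo luminescence. Exposure: 72 hr, 37 C, 5% CO2, 95% humidity. Cells: MV4-11 without SYK inhibitor history, 500/well, qHTS format.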

[2] = Viability qHTS for spleen associated tyrosine kinase inhibitor (SYKi) drug resistant MV4-11 cells (AID 1963824); further: nearly all actives have a fitted effect of over 35% in size
Outline: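 SYK inhibitor-resistant MV4-11 AML cells, 500 per well, added to predispensed compounds and incubated 72 hr at 37 C, 5% CO2. Viability measured by CellTiter-Glo luminescence after 10 min at room temperature.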
Potency means the concentration at half of the fitted maximal effect.

| Structure (SMILES) | Potency [1] | Potency [2] | viability (% of control) [1] | viability, % of control [2] |
| --- | --- | --- | --- | --- |
| CC(=O)O[C@@](C)(C(=O)/C=C/C(C)(C)O)[C@H]1[C@H](O)C[C@@]2(C)[C@@H]3CC=C4[C@@H](C=C(O)C(=O)C4(C)C)[C@]3(C)C(=O)C[C@]12C | 0.317 µM (active) | 0.252 µM (active) |  |  |
| CS(=O)(=O)c1ccc([C@@H](CC2CCCC2)C(=O)Nc2cnccn2)cc1Cl | 31.6 µM (active) | 25.1 µM (active) |  |  |
| CC(=O)OCC1OC(O[C@H]2CC[C@]34C[C@]35CC(O)[C@]3(C)[C@@H]([C@H](C)CC/C=C(\C)C(=O)O)C(O)C[C@@]3(C)C5CC[C@H]4C2(C)C)C(O)C(O)C1OC1OCC(O)C(O)C1O (some centres not stated) |  |  | 62.3% [at 9.25 µM] | 79.7% [at 9.25 µM] |
| C[C@@H]1CC2OC(=O)C3=C2C(CCC3O)[C@@]12C[C@@H](c1ccoc1)OC2=O (some centres not stated) | inactive | inactive |  |  |
| O=c1[nH]c2ccccc2n1CCCN1CCN(C(c2ccccc2)c2ccccc2)CC1 | 15 µM (active) | 11.9 µM (active) |  |  |
| CC1(C)CC[C@]2(C(=O)O[C@@H]3O[C@H](CO[C@@H]4O[C@H](CO)[C@@H](O)[C@H](O)[C@H]4O[C@@H]4O[C@H](CO)[C@@H](O)[C@H](O)[C@H]4O)[C@@H](O)[C@H](O[C@@H]4O[C@H](CO)[C@@H](O)[C@H](O)[C@H]4O)[C@H]3O)CC[C@]3(C)C(=CCC4[C@@]5(C)CC[C@@H](O)[C@@](C)(C(=O)O[C@@H]6O[C@H](CO)[C@@H](O)[C@H](O)[C@H]6O)C5CC[C@]43C)[C@@H]2C1 (some centres not stated) |  |  | 73.4% [at 9.25 µM] | 80.3% [at 9.25 µM] |
| CC(C)c1nc(N(C)S(C)(=O)=O)nc(-c2ccc(F)cc2)c1/C=C/[C@@H](O)C[C@@H](O)CC(=O)O | 8.2 µM (active) | 2.91 µM (active) |  |  |
| C=CC(C)(O)CC/C=C(\C)C(=O)O[C@@H]1[C@@H](O)[C@H](OC(C)(C=C)CC/C=C(\C)C(=O)O[C@@H]2O[C@H](CO)[C@@H](O)[C@H](O)[C@H]2O)O[C@H](CO)[C@H]1OC(=O)/C(C)=C/CCC(C)(O)C=C (some centres not stated) |  |  | 87.6% [at 9.25 µM] | 77.6% [at 9.25 µM] |
| C=C(C)C(=O)O[C@H]1C[C@@](C)(O)C(=O)CC(O)/C(C)=C\[C@H]2OC(=O)C(=C)[C@H]12 (some centres not stated) | 1.61 µM (active) | 2.02 µM (active) |  |  |
| Cc1ccc(OCCSc2ncccn2)c(Br)c1 | inactive | inactive |  |  |
| Cn1cc(C2=C(c3coc4ccccc34)C(=O)NC2=O)c2cc(Br)ccc21 | 14.6 µM (active) | 7.31 µM (active) |  |  |
| CCOc1ccc(CCNC(=O)c2cc3sc(Cl)cc3n2C)cc1OCC | inactive | 1.64 µM (active) |  |  |
| C/C1=C\[C@H]2OC(=O)[C@@H](C)[C@@H]2CC/C(C(=O)O)=C/CC1 | inactive | inactive |  |  |
| COC(=O)C1=CO[C@@H](O[C@@H]2O[C@H](CO)[C@@H](O)[C@H](O)[C@H]2O)[C@@H]2[C@@H](C(=O)OC)[C@@H](O)C(O)[C@H]12 (some centres not stated) | inactive | inactive |  |  |
| CC(=O)N[C@H](Cc1ccc(O)cc1)C(=O)N[C@H](CCCN=C(N)N)C(=O)N[C@H](Cc1ccccc1)C(N)=O | inactive | inactive |  |  |
| CC1=C2C[C@H]3O[C@@]3(C)CCC3O[C@@]3(C)C[C@@]2(O)OC1=O (some centres not stated) | inactive | inactive |  |  |
| CCCN(CCC)C(=O)C1=Cc2ccc(-c3ccc(C(=O)N4CCCC4)cc3)cc2N=C(N)C1 | 8.33 µM (active) | 4.17 µM (active) |  |  |
| COc1c2c(c(C)c3c1C(=O)OC3)OC1(C)CC(O)C34OC(OC)(CC(OC(C)=O)C3(C)C1C2)OC4(C)C (configuration not stated) | inactive | inactive |  |  |
| CC1CC(=O)C2=C(C1)C1OC1C1(O)C2C(=O)c2cccc(O)c2C1O (configuration not stated) | inactive | inactive |  |  |

| Structure (SMILES) | Potency [1] | Potency [2] | viability (% of control) [1] | viability, % of control [2] |
| --- | --- | --- | --- | --- |
| Cc1c[nH]c2nccc(Oc3c(F)cc(Nc4cc(Cl)nc(N)n4)cc3F)c12 | 0.517 µM (active) | 0.731 µM (active) |  |  |
| CN[C@@H]1[C@@H](O)[C@@H](O[C@@H]2[C@@H](O)[C@H](O[C@H]3O[C@H](CN)[C@@H](O)[C@H](O)[C@H]3O)[C@@H](N)C[C@H]2NC(=O)[C@@H](O)CN)OC[C@]1(C)O | inactive | inactive |  |  |
| O=C(Cc1ccccc1)OC[C@H]1O[C@H](O[C@H]2O[C@H](CO)[C@@H](O)[C@H](O)[C@H]2O)[C@H](O)[C@@H](O)[C@@H]1O | inactive | inactive |  |  |
| NC(=O)c1cccc(-c2cc(O)cc(OC(=O)NC3CCCCC3)c2)c1 | inactive | inactive |  |  |
| O=C(O[C@H]1[C@H](Oc2ccc(O)cc2CO)O[C@H](CO)[C@@H](O)[C@@H]1O)c1ccccc1 | inactive | inactive |  |  |
| COC(=O)C1=CO[C@@H](O[C@@H]2O[C@H](CO)[C@@H](O)[C@H](O)[C@H]2O)C2C1CC(O)C2C (some centres not stated) | inactive | inactive |  |  |
| O=C1Nc2ccc(O)cc2O[C@H]1O[C@@H]1O[C@H](CO)[C@@H](O)[C@H](O)[C@H]1O | inactive | inactive |  |  |
| O=c1[nH]cnc2c([C@@H]3N[C@H](CO)[C@@H](O)[C@H]3O)c[nH]c12 | inactive | inactive |  |  |
| CC1CCCC[C@H]2C(=O)C=C[C@H](O)[C@@H]2CC(=O)O1 (some centres not stated) | 0.731 µM (active) | 0.731 µM (active) |  |  |
| CC(/C=C/C=C(\C)C(=O)O[C@@H]1O[C@H](CO[C@@H]2O[C@H](CO)[C@@H](O)[C@H](O)[C@H]2O)[C@@H](O)[C@H](O)[C@H]1O)=C\C=C\C=C(C)\C=C\C=C(/C)C(=O)O[C@@H]1C[C@](O)(C(=O)O)C[C@@H](O)[C@H]1OC(=O)/C=C/c1ccc(O)c(O)c1 |  |  | 78.4% [at 9.25 µM] | 91.1% [at 9.25 µM] |
| C=C(C(=O)O)C1CCC2(C)CCC(O)C(C)(O)C2C1 (configuration not stated) | inactive | inactive |  |  |
| CC(C)(O)c1ccc2c(c1)C(=O)CC1[C@](C)(CO)CCC[C@]21C (some centres not stated) | inactive | inactive |  |  |
| C=C1CC[C@]2(C(=O)O[C@@H]3O[C@H](CO)[C@@H](O)[C@H](O)[C@H]3O)CC[C@]3(C)C(=CCC4[C@@]5(C)C[C@H](O)[C@@H](O[C@@H]6O[C@H](C(=O)O)[C@@H](O)[C@H](O)[C@H]6O)[C@](C)(C=O)C5CC[C@]43C)C2C1 (some centres not stated) |  |  | 68.2% [at 9.25 µM] | 87.9% [at 9.25 µM] |
| C=CC(=O)N1CCN(C(=O)CNc2cc(-c3ccccc3Cl)c(Cl)cc2OC)CC1 | 10.3 µM (active) | 11.6 µM (active) |  |  |
| CC1CCC2C(C(=O)O)=CC3(O)CC(C)(C)CC123 (configuration not stated) | inactive | inactive |  |  |
| COc1cc2c(cc1O)CC[C@@H]1[C@@H]2CC[C@]2(C)[C@@H](O)CC[C@@H]12 | 0.833 µM (active) | 0.934 µM (active) |  |  |
| COc1cc(/C=C/C(=O)O[C@H]2C[C@@H]3C(C(=O)O)=CO[C@@H](O[C@@H]4O[C@H](CO)[C@@H](O)[C@H](O)[C@H]4O)[C@@H]3[C@H]2C)ccc1O | inactive | inactive |  |  |
| Cn1nnc(-c2ccc(-c3ccc(N4C[C@H](COP(=O)(O)O)OC4=O)cc3F)cn2)n1 | inactive | inactive |  |  |
| CC(=O)N1CCN([C@H]2CCN(C(=O)N(C)[C@H](C)c3cc(C(F)(F)F)cc(C(F)(F)F)c3)[C@@H](c3ccc(F)cc3C)C2)CC1 | 14.6 µM (active) | 8.2 µM (active) |  |  |

| Structure (SMILES) | Potency [1] | Potency [2] | viability (% of control) [1] | viability, % of control [2] |
| --- | --- | --- | --- | --- |
| Cc1oc2nc3c(c(NC(=O)CN4CCCC4=O)c2c1C)CCCC3 | inactive | inactive |  |  |
| CC1(C)CCC2(C(=O)OC3OC(COC4OC(CO)C(O)C(O)C4O)C(O)C(O)C3O)CCC3(C)C(=CCC4C5(C)CCC(O)C(C)(C(=O)O)C5CCC43C)C2C1O (configuration not stated) |  |  | 83.4% [at 9.25 µM] | 102% [at 9.25 µM] |
| Cc1cc(N2CCCCC2)nc2ccccc12 | inactive | inactive |  |  |
| O=C1C[C@@H](c2ccc(O)cc2)Oc2cc(O)ccc21 | 11.6 µM (active) | 14.6 µM (active) |  |  |
| C/C(=C\CO)CC/C=C(\C)C(=O)O[C@@H]1O[C@H](CO)[C@@H](O)[C@H](O)[C@H]1O | inactive | inactive |  |  |
| CCOC(=O)c1ccc(N(C)c2csc(-c3ccccc3)n2)cc1 | inactive | inactive |  |  |
| Cc1c(-c2ccnc(Nc3cc(Br)cc(C(F)(F)F)c3)n2)sc(=O)n1C | inactive | inactive |  |  |
| CC(Sc1nc2c(cnn2-c2cccc(Cl)c2)c(=O)[nH]1)C(N)=O (configuration not stated) | inactive | inactive |  |  |
| COc1cc2occc2c(O[C@@H]2O[C@H](CO)[C@@H](O)[C@H](O)[C@H]2O)c1CCC(=O)O | inactive | inactive |  |  |
| CC(C)(Cc1nc(-c2ccc(O)cn2)no1)C(=O)NC1=C(C(=O)O)CCCC1 | inactive | inactive |  |  |
| Cc1c(C(=O)NCCCO)cnn1-c1nc(-c2cccc(C(F)(F)F)c2)cs1 | 14.6 µM (active) | 14.6 µM (active) |  |  |
| CCCC(=O)Nc1cccc(NC(=O)c2ccccc2Br)c1 | inactive | inactive |  |  |
| O=c1cc(NCCCN[C@@H]2CCOc3c(Br)cc(Br)cc32)[nH]c2ccsc12 | 10.3 µM (active) | 7.31 µM (active) |  |  |
| C[C@H]1[C@@H](O)[C@H](O)C2[C@]3(C)C([C@@H](O)[C@H]4OC(=O)[C@@H]1[C@@]24C)[C@](C)(O)C=C[C@H]3O[C@@H]1O[C@H](CO)[C@@H](O)[C@H](O)[C@H]1O (some centres not stated) | inactive | inactive |  |  |
| C=CC1(C)CC(OC(=O)/C(C)=C\COC(C)=O)C(C(=C)C(=O)O)C(O)C1C(=C)CO (configuration not stated) | inactive | inactive |  |  |
| Clc1ccc(Cn2c(CN3CCCC3)nc3ccccc32)cc1 | 14.8 µM (active) | 15 µM (active) and 14.8 µM (active) |  |  |
| COC(=O)c1cc(CN2CCN(C(=N)N)CC2)cc(C(=O)N2CCN(C(=O)c3ccc(C(=N)N)cc3)CC2)c1 | inactive | inactive |  |  |
| CC12CCC(OC3OC(CO)C(O)C(OC4OC(CO)C(O)C(O)C4O)C3O)CC1CCC1C2CCC2(C)/C(=C3/COC(=O)C3)CCC12O (configuration not stated) | inactive | inactive |  |  |
